Shown is part of a subset that was picked to be rich in hits.
p53ts 32C kill: cytotoxicity in p53ts cells at permissive temperature. AID 924. Potency, µM (top dose mostly 46.1 µM), for inactives: at the top dose activity change, negative = cytotoxicity, actives largely listed as cytotoxic. H1299-p53A138V at 32C, ATP luminescence viability, 24 h. 130,000 tested, 0.93% active;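 further: potency means the concentration at half of the fitted maximal effect; 0% = DMSO and -100% = full killing by reference compound; nearly all actives have a fitted effect of over 55% in size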
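Viability by ATPlite luminescence after 24 h compound treatment (up to 46 uM) at the permissive 32C. Cells are H1299 carrying p53 A138V. Scale runs from DMSO basal to 100 uM tamoxifen as full kill; AC50 from Hill fits.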
p53ts 39C kill: kills p53ts cells at the nonpermissive temperature; 130,000 tested, 1.5% active; Potency, µM (series often up to 46.1 µM), inactives show at the top dose activity change, negative = cell killing, most hits filed as cytotoxic; H1299-p53A138V viability at 39C, ATP luminescence, 24 h; AID 902; further: potency means the concentration at half of the fitted maximal effect; on the % scale 0 is the no-effect control and ±100 the full control effect; nearly all actives have a fitted effect of over 55% in size
Hsp90 Hop PPI: changes Hsp90-Hop TPR2A binding signal, up or down; AID 595; AlphaScreen TPR2A-His6 binding biotin-Hsp90 C-terminal peptide; 71,000 tested, 0.44% active; Potency, µM (series often up to 57 µM), for the others: at the highest dose activity change, negative = inhibition; active means well fitted curve in either direction with a large enough effect; inconclusive means small, poorly fitted or top-dose-only effect, or another doubt; further: potency means the concentration at half of the fitted maximal effect; on the % scale 0 is the no-effect control and ±100 the full control effect
IkB sig inh: IkB pathway inhibition in ABC-DLBCL cells; Potency, µM (series often up to 57.1 µM), for the others: at the top dose IkBa stabilization activation; 110,000 tested, 0.04% active; ABC-DLBCL IkBa-CBG/CBR dual luciferase ratio, 4 h; response scale: scaled: untreated 0%, proteasome inhibitor 100%; active means well fitted curve in the direction sought with a large enough effect in the signal ratio, not every such curve was filed as active; inconclusive means small, poorly fitted or top-dose-only effect, or a change in a side signal; the % refers to the signal ratio;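 further: potency means the concentration at half of the fitted maximal effect; the direction sought is a rising ratio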
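Luminescence ratio of IκBα-fused green versus native red beetle luciferase in OCI-Ly3 cells, 4 h post-doxycycline with compound; red signal alone, scaled from basal (0%) to zero light (-100%), flagged nonspecific or cytotoxic effects.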
IMPase inh: IMPase inhibition in cells. inhibition (IP1 accumulation), % at 46.1 µM. 120,000 tested, under 10 active. CHO-M1 cells, IP1 accumulation, HTRF TR-FRET ratio. P97697. AID 901; active means well fitted curve in the direction sought with a large enough effect in the signal ratio, not every such curve was filed as active; inconclusive means small, poorly fitted or top-dose-only effect, or a change in a side signal; inactive means no such curve, though single readings can be large or run the other way; the % refers to the signal ratio;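 further: cells stimulated with carbachol in lithium chloride buffer; plate controls were DMSO basal wells for no effect and reference inhibitor wells for full effect; higher means more IMPase inhibition seen as more IP1 and lower FRET ratio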
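CHO-M1 cells (CHO stably expressing M1 receptor), compound up to 46 uM final, stimulated with carbachol (50 uM as added) in buffer with 50mM LiCl, pH 7.4, 30 min at 37C. Cytosolic IP1 read by TR-FRET; AC50 from Hill fits.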
Luciferase inh: firefly luciferase inhibition. P08659. purified firefly luciferase, luminescence, 8 min. Potency, µM (doses to about 57.1 µM), for the others: at the highest dose activity change, negative = inhibition, usual class: inhibitors. 72,000 tested, 2.2% active. AID 411; further: potency means the concentration at half of the fitted maximal effect; on the % scale 0 is the no-effect control and ±100 the full control effect; nearly all actives have a fitted effect of over 40% in size
Target sequence (P08659 whole entry, looked up): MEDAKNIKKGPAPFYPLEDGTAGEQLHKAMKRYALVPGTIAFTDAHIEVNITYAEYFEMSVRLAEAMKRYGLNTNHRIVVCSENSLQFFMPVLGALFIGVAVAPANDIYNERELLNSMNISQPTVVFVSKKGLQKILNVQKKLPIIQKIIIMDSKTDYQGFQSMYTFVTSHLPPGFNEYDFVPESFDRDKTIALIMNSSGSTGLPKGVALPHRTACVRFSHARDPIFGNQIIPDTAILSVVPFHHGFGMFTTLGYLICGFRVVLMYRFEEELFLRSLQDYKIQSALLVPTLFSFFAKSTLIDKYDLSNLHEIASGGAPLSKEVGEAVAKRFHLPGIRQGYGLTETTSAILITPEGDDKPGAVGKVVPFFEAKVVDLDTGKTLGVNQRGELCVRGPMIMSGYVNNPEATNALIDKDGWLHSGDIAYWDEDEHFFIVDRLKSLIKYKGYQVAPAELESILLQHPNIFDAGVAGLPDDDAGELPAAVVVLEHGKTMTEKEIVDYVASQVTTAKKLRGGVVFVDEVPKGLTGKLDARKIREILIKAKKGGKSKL
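Firefly luciferase (PKLight detection mix) with 10 uM ATP in pH 7.2 imidazole buffer (KCl, MgCl2, Tween 20, BSA). Compounds tested across a concentration series (qHTS). Luminescence read after 8 min at ambient temperature.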
Active calls of the source: *; [ ] = remark or other dose. Unless noted, the call rests on the fitted dose curve; in most records, active means well fitted curve in the direction sought with a large enough effect; inconclusive means small, poorly fitted or top-dose-only effect, or another doubt; inactive means no such curve, though single readings can be large; an effect the other way counts as inactive or inconclusive.

Results for COc1ccc(-c2cc(C(=O)OCC(=O)N(C)C)c3ccccc3n2)cc1 ?
p53ts 32C kill: inconclusive; p53ts 39C kill: inconclusive; Hsp90 Hop PPI: 23%; IkB sig inh: 1%; IMPase inh: 4; Luciferase inh: 20µM*

What do the screens show for `CCCCn1c(CN2CCOCC2)nc2c1c(=O)n(C)c(=O)n2C`?
p53ts 32C kill: inconclusive; p53ts 39C kill: 4µM*; Hsp90 Hop PPI: 2%; IkB sig inh: inconclusive; IMPase inh: 5; Luciferase inh: 2%

Results for COc1cccc(CNc2ccc3c(c2)ncn3C(C)C)c1OC ?
p53ts 32C kill: inconclusive; p53ts 39C kill: -25%; Hsp90 Hop PPI: -17%; IkB sig inh: 0%; IMPase inh: 4; Luciferase inh: 13µM*

Results for CCOc1ccc2nc3sc(C(=O)N4CCN(C)CC4)c(N)c3cc2c1 ?
p53ts 32C kill: 6%; p53ts 39C kill: -18%; Hsp90 Hop PPI: -7%; IkB sig inh: 2%; IMPase inh: 11; Luciferase inh: -10%

Results for COc1ccccc1CNC(=O)C1CCN(C2=NS(=O)(=O)C(c3ccc(C)c(C)c3)=C2C)CC1 ?
p53ts 32C kill: 1%; p53ts 39C kill: -10%; IkB sig inh: -3%

Results for O=C(NCCN1C(=O)C2C3C=CC(C3)C2C1=O)Nc1ccc(Br)cc1 (stereo not given) ?
p53ts 32C kill: -20%; p53ts 39C kill: -20%; Hsp90 Hop PPI: -2%[2.3 µM]; IkB sig inh: 0%; IMPase inh: 6; Luciferase inh: 16µM*

What do the screens show for `Cc1ccc(C)c(NC(=O)CSc2c3c(nc4ccc(Cl)cc24)CCCC3)c1`?
p53ts 32C kill: -21%; p53ts 39C kill: -30%; IkB sig inh: inconclusive

What do the screens show for `CCCC1C(c2ccco2)NC(c2ccco2)CC1(C)O` (stereo not given)?
p53ts 32C kill: -4%; p53ts 39C kill: -11%; Hsp90 Hop PPI: -1%; IkB sig inh: inconclusive; IMPase inh: 7; Luciferase inh: 13µM*

How did O=C(Nc1ccc2c(c1)N(C1CCCC1)C(=O)c1ccccc1S2)c1cccc(F)c1 do in these assays?
p53ts 32C kill: inconclusive; p53ts 39C kill: -25%; IkB sig inh: inconclusive

Results for CCCCN(CCCC)S(=O)(=O)c1ccc(C(=O)Nc2nnc(COC)o2)cc1 ?
p53ts 32C kill: -13%; p53ts 39C kill: 10µM*; Hsp90 Hop PPI: -4%; IkB sig inh: -1%; IMPase inh: -8; Luciferase inh: 1%

How did COc1ccc(Nc2c3c(nc4ccc(NC(=O)/C=C/c5cc(OC)c(OC)c(OC)c5)cc24)CCCC3)cc1OC do in these assays?
p53ts 32C kill: 13µM*; p53ts 39C kill: 10µM*; IkB sig inh: inconclusive

How did CCCN(CCC)c1nn2c(=O)c(C(=O)NCc3cc(Br)ccc3OC)cnc2s1 do in these assays?
p53ts 32C kill: -2%; p53ts 39C kill: -23%; IkB sig inh: inconclusive

Results for COCCn1c(=O)c(-c2cn(C)c3ccccc23)nc2cnc(OCc3ccccc3)nc21 ?
p53ts 32C kill: 0%; p53ts 39C kill: 5%; Hsp90 Hop PPI: 20%; IkB sig inh: 1%[11.4 µM]; Luciferase inh: 0%[11.4 µM]

What do the screens show for `Cc1nc2ccccc2c2oc(C(=O)N3CCc4ccccc4C3)cc12`?
p53ts 32C kill: inconclusive; p53ts 39C kill: 20µM*; Hsp90 Hop PPI: -5%; IkB sig inh: inconclusive; IMPase inh: 17; Luciferase inh: -1%

What do the screens show for `Clc1ccc2oc(-c3ccccn3)nc2c1`?
p53ts 32C kill: inconclusive; p53ts 39C kill: inconclusive; Hsp90 Hop PPI: 1%; IkB sig inh: 1%; IMPase inh: 2; Luciferase inh: 16µM*

Results for Cc1ccc(C)c(Nc2nn3c(=O)c4ccc(C(=O)NCc5cccs5)cc4nc3s2)c1 ?
p53ts 32C kill: 16µM*; p53ts 39C kill: inconclusive; IkB sig inh: inconclusive

How did O=C(Nc1ccc2nc(-c3ccccc3)[nH]c2c1)c1cccs1 do in these assays?
IMPase inh: 2

Source: PubChem BioAssay (National Center for Advancing Translational Sciences (NCATS))
